TRPV1 potentiator = HTS Assay for Compounds that Act as Potentiators of the Vanilloid Receptor 1 | potentiation, % at 8.33 µM | TRPV1-expressing cells, Fluo-8 calcium influx, capsaicin EC20 potentiation | hit rate 0.02% among 320,000 | Transient receptor potential cation channel subfamily V member 1 (Homo sapiens), Q8NER1; in the data active = potentiation above about 80%; inconclusive = between about 30% and that limit
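TRPV1-expressing cells were cultured overnight at 35.5C and loaded with Fluo-8 calcium dye for 40 to 90 min at room temperature. After a 10 s baseline, compound was added and calcium influx was read kinetically for 3 min (ex 480/em 520 nm).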
TRPML1 agonist = qHTS for Agonists of the Human Mucolipin Transient Receptor Potential 1 (TRPML1). TRPML1-expressing cells, Ca2+ dye fluorescence, FDSS. hit rate 0.12% among 410,000. Mucolipin-1 (Homo sapiens), Q9GZU1. activation, % (concentration not given with the values); in the data active = activation above about 50%; inconclusive = mostly about 30% to 49%
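Tetracycline-induced TRPML1-DL cells are seeded and incubated overnight before loading with a no-wash Ca2+ dye and quencher. Agonist activity is taken from the 110 s fluorescence read following compound pin-transfer on an FDSS, before EC80 54-4 challenge.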
TRPML1 inh = qHTS for Inhibitors of the Human Mucolipin Transient Receptor Potential 1 (TRPML1) | hit rate 0.02% among 390,000 | TRPML1-inducible cells, Ca2+ dye fluorescence, FDSS; hits give low values; inhibition of EC80 agonist-evoked calcium signal | Mucolipin-1 (Homo sapiens), Q9GZU1 | activity change, negative = inhibition, % (concentration not given with the values) | AID 624415, 2012; in the data active = activity change below about -50%; inconclusive = between about -30% and that limit;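 also: stimulus is agonist 54-4 at its EC80 concentration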
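TRPML1-DL cells, Tet-induced overnight (~16 h, 37 °C) at 1,500 cells/well, were loaded with Ca8 no-wash dye plus quencher for 45-90 min at room temperature. Compounds were pinned during FDSS kinetic reading; agonist 54-4 at EC80 (4 uM final) then added.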
LDHA inh = qHTS assay for inhibitors of human lactate dehydrogenase; AID 1347041, 2019; activity change, % (values are at about 110 or 230 µM); hit rate 0.15% among 480,000; purified LDHA, NADH/diaphorase-resazurin fluorescence; hits give low values; L-lactate dehydrogenase A chain (Homo sapiens), P00338; in the data active = activity change below about -30%; inconclusive = mostly about -25% to -30%
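Resorufin fluorescence (ex540/em590), read at 0 and 20 min after diaphorase/resazurin addition, reports the NADH left after a 5 min room-temperature reaction of 2 nM human LDH5 with 0.06 mM NADH and 0.2 mM pyruvate.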
TRPV1 agonist = HTS Assay for Compounds that Act as Agonists of the Vanilloid Receptor 1. hit rate 0.19% among 320,000. activation, % at 8.33 µM. AID 540275, 2011. TRPV1-expressing cells, Fluo-8 calcium influx, agonist mode; in the data active = activation above about 80%; inconclusive = between about 30% and that limit
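Cells expressing TRPV1 were dye-loaded with Fluo-8 and read kinetically: 10 s baseline, 3 min after compound (agonist portion), then 2 min after EC20 capsaicin (allosteric enhancer portion). Calcium-bound dye fluorescence at 480/520 nm.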
Numbers stand for hits; – = inactive; ? = inconclusive; · = not tested or not shown; ! = a repeat was not active. An excerpt weighted towards active compounds, which were near 0.41% of everything screened.

SMILES	TRPV1 potentiator	TRPML1 agonist	TRPML1 inh	LDHA inh	TRPV1 agonist
Fc1ccc(NC(=S)NCc2cccnc2)cc1	–	–	–	–	–
N#C/C(=C/c1ccc(N2CCOCC2)o1)C(=O)NC1CCCCC1	–	?	–	–	?
CN=c1nc(-c2ccccc2)n(-c2ccccc2)s1	–	–	–	–	–
CCCn1c(C(C)Nc2nc(-c3cc(Cl)c(N)c(Cl)c3)cs2)nc2cc(Cl)c(N3CCCCC3)cc21 (stereo not drawn)	–	–	–	–	86
O=C(OCc1ccc(Cl)cc1)c1cnc2ccccc2n1	·	·	·	–	·
COc1ccc(C(=O)NC(=S)Nc2ccc(S(N)(=O)=O)cc2)cc1	–	–	–	–	–
CCCN1CCN(c2nc3ccccc3nc2NS(=O)(=O)c2cccc(Cl)c2)CC1	·	·	·	–	·
COC(=O)Cc1c(C)c2ccc(O)cc2oc1=O	·	·	·	-30	·
CCSc1ccccc1C(=O)NC(C)(C)C	·	·	·	–	·
COc1ccc(C(=O)Nc2cc3c4c(c2)CC(=O)N4CCC3)cc1	–	55	?	–	–
CCN(CC)c1ccc(/C=N/n2c(-c3ccccc3Br)n[nH]c2=S)cc1	–	–	–	–	–
CC1CCN(CCOc2ccc(C(=O)c3ccccc3)cc2)CC1	81	–	–	–	–
O=C(CSCc1cnn(-c2ccccc2)c1-n1cccc1)NCCc1ccccc1	·	·	·	–	·
O=C(c1ccncc1)N1CCN(C2CCCCC2)CC1	–	–	–	–	–
O=[N+]([O-])c1cccc(-c2n[nH]c(=S)n2-c2ccc(Br)cc2)c1	–	–	–	-32	–
CCC(C)(C)c1ccc(OCC(=O)Nc2ccncc2)cc1	–	–	–	–	89.9
C/C(CC(=O)Nc1cc(C)ccn1)=N\NC(=O)c1ccccc1C	–	61.2	–	–	–
CCCCNC(=O)Cn1c(=O)c2c(ncn2CC(C)C)n(CC(C)C)c1=O	·	·	·	–	·
Cc1cccc(-n2nc(C)c(C(=O)N3CCN(c4ccccc4)CC3)c2-n2cccc2)c1	·	71	–	–	·
CC(C)(C)c1ccc(OCc2ccc(C(=O)NN)o2)cc1	–	–	–	–	123
CC(C)(CNC(=O)C1CCCC1)c1ccccc1	·	·	·	–	·
CC(C)Sc1ccc(C(=O)Nc2ccc(F)cc2F)cn1	–	–	–	–	85
N#CC(C#N)=Cc1ccc(NC(=O)c2ccc(Br)cc2)cc1	–	–	–	–	113
CCN1CCN(C(C)C(=O)NC2CCCCC2)CC1 (stereo not drawn)	–	–	–	-31	–
CCN=C(N/N=C/c1ccc([N+](=O)[O-])cc1)SC	–	–	–	-110	–
SMILES	TRPV1 potentiator	TRPML1 agonist	TRPML1 inh	LDHA inh	TRPV1 agonist
N#CC(C#N)=C1C=C2C=C(N3CCCCC3)CCC2CC1 (stereo not drawn)	–	109	–	–	102
O=C(N/N=C/c1ccccc1Br)c1csc2ccccc12	·	·	·	–	·
COc1cc(OC)c(NC(=O)Cn2c(C(=O)c3cccc(F)c3)nc3ccccc32)cc1Cl	·	·	·	–	·
Nc1ccc(C(=O)Nc2ccc3cc(S(=O)(=O)O)ccc3c2)cc1	·	–	–	–	·
CC(C)c1ccc(N=Cc2c(O)c3ccccc3oc2=O)cc1	–	·	·	–	83
CC(C)(C)c1ccc(C(=O)Nc2ccc(C=C(C#N)C#N)cc2)cc1	–	–	–	–	89
CCCCNC(=O)CS(=O)Cc1nc(-c2cccs2)oc1C (stereo not drawn)	–	–	–	–	–
O=C1CC(N2CCN(S(=O)(=O)c3ccccc3F)CC2)C(=O)N1c1ccccc1F (stereo not drawn)	·	–	–	-35	·
CCCOC(=O)c1ccc(Nc2nc(C(=O)OCC)nc3ccccc23)cc1	·	·	·	-34	·
O=C(CN1CCCC1)Nc1ccccc1Sc1ccccc1	–	–	–	–	–
CC(C)CNc1nc(-c2ccc(S(=O)(=O)N3CCCC3)cc2)cs1	·	·	·	–	·
O=C(O)c1nn(Cc2ccccc2)c(=O)c2ccccc12	·	·	·	-32	·

Assay outcomes deposited in PubChem by National Center for Advancing Translational Sciences (NCATS).
